Consider 19 molecules from PubChem BioAssay (NCATS).

Records with an inconclusive call do not appear. A number with no mark means an inactive call. Calls of active or inactive are those of the source. The call rests on the fitted dose curve; in most records, active means well fitted cell-killing curve with a large enough effect; inconclusive means small, poorly fitted or top-dose-only effect; inactive means flat fitted curve, though single readings scatter.

This assay can be described thus: Cell Viability - LYMP2-023 (AID 975). Further: nearly all actives have a fitted effect of over 55% in size. To be noted: LYMP2-023 lymphoblastoid cell viability; series mostly up to 92.2 µM; activity change, negative = cytotoxicity: at the top concentration. An excerpt: NIH Chemical Genomics Center [NCGC]
NIH Molecular Libraries Screening Centers Network [MLSCN]
National Institutes of Environmental Health Sciences [NIEHS]
National Toxicology Program [NTP]
We have developed a 1536-well cell-based assay for quantitative high throughput screening (qHTS) against a number of cell lines to determine in vitro cytotoxicity of small molecules. This particular assay uses a human lymphoblastoid cell line (LYMP2-023) purchased from Coriell Institute for Medical Research.
NCGC Assay Protocol Summary:
The CellTiter-Glo luminescent cell viability assay (Promega) is a homogeneous method to measure the number of viable cells in culture. The end point readout of this assay is based on quantitation of intracellular ATP, an indicator of metabolic activity, using the luciferase reaction. Luciferase catalyzes the oxidation of beetle Luciferin to oxyluciferin and light in the presence of ATP. The luminescent signal is proportional to amount of ATP present.
Using the CellTiter-Glo luminescent cell viability assay, the amount of cellular ATP was measured in the lymphoblastoid cell line with complete culture medium following compound treatment for 24 hours. The assay was performed in opaque white Kalypsys 1536-well plates. In the screen, tetraoctylammonium bromide was used as positive control. Library compounds were measured for their ability to cause acute toxicity in the cell line, as reflected by a decrease in intracellular ATP levels, in a concentration-dependent manner. […] AC50 values were determined from concentration-response data modeled with the standard Hill equation.
qHTS protocol for CellTiter Glo lymphoblastoid cellular assay
[Step] [Parameter] [Value] [Description]
1. Reagent; 5 uL; 2500 lymphoblastoid cells/well
2. Time; 5 hr; 37 C incubation
4. Controls; 23 nL; Tetraoctylammonium bromide 6.4pM to 92 uM
5. Time; 24 hr; 37 C incubation
6. Reagent; 5 uL; CellTiter Glo reagent
7. Time; 30 min; Room Temperature
8. Detection; Luminescence; Viewlux plate reader
Keywords: cell viability, cytotoxicity, lymphoblastoid cell line, luminescence, NTPHTS, NTPHTS_NCGC, NIEHS, DSSTox, MLSMR, MLSCN, NIH Roadmap, qHTS, NCGC
Take `Clc1ccc(C(c2ccccc2Cl)C(Cl)Cl)cc1` (centres undefined): the “activity change, negative = cytotoxicity” value is -4.09%.

Turning to `Cc1cn([C@H]2C=C[C@@H](CO)O2)c(=O)[nH]c1=O`, the molecule was called inactive.

As for `CC(C)C(=O)Nc1ccc([N+](=O)[O-])c(C(F)(F)F)c1`, the “activity change, negative = cytotoxicity” value was -26.6%.

As for `O=c1c(-c2ccc(O)cc2)coc2cc(O)cc(O)c12`, the “activity change, negative = cytotoxicity” value is -2.32%.

On to `NS(=O)(=O)c1cc2c(cc1Cl)NCNS2(=O)=O`, for which the “activity change, negative = cytotoxicity” value is -0.293%.

Take `O=c1[nH]cc(F)c(=O)[nH]1`: the “activity change, negative = cytotoxicity” value was -16.2%.

For the molecule `Cn1c(=O)c2c(ncn2C)n(C)c1=O`, the “activity change, negative = cytotoxicity” value was 1.57%.

As to `Cc1cn([C@H]2C[C@H](N=[N+]=[N-])[C@@H](CO)O2)c(=O)[nH]c1=O`, the “activity change, negative = cytotoxicity” value was -0.458%.

On to `COc1ccc2[nH]cc(CCNC(C)=O)c2c1`, for which the “activity change, negative = cytotoxicity” value is -1.72%.

`Cn1c(=O)c2[nH]cnc2n(C)c1=O`: the “activity change, negative = cytotoxicity” value is -3.5%.

As for `NCCS(=O)(=O)O`, the “activity change, negative = cytotoxicity” value was -3.32%.

Consider `COc1cc2c(c(OC)c1OC)-c1ccc(OC)c(=O)cc1[C@@H](NC(C)=O)CC2`, for which the “activity change, negative = cytotoxicity” value is -19.6%.

`Nc1ccn([C@H]2CC[C@@H](CO)O2)c(=O)n1`: the “activity change, negative = cytotoxicity” value was 1.93%.

Consider `Cc1ccc(-c2cc(C(F)(F)F)nn2-c2ccc(S(N)(=O)=O)cc2)cc1`, for which the “activity change, negative = cytotoxicity” value was 1.35%.

For the molecule `CCC1(c2ccccc2)C(=O)NCNC1=O`, the “activity change, negative = cytotoxicity” value was -2.19%.

Turning to `N[C@@H](Cc1c[nH]c2ccc(O)cc12)C(=O)O`, the “activity change, negative = cytotoxicity” value was -0.411%.

Turning to `CC(C)NCC(O)c1ccc(O)c(O)c1` (centres undefined), the “activity change, negative = cytotoxicity” value was -3.05%.

As to `COc1ccc2c(c1)c(CC(=O)O)c(C)n2C(=O)c1ccc(Cl)cc1`, the “activity change, negative = cytotoxicity” value was -2.26%.

On to `Nc1c2c(nc3ccccc13)CCCC2`, for which the “activity change, negative = cytotoxicity” value was -8.33%.
